# Screens (PubChem BioAssay)
# Tgondii IFNg: T. gondii growth inhibition with IFN-gamma, primary screen, cell-based. Toxoplasma gondii growth in IFN-gamma-treated host cells; active compounds read low. activity change, negative = inhibition, % (no concentration beside the values). hit rate 3.8% among 69,000. AID 1259416, 2018; in the data active = activity change below about -70%, passing the limit was not always enough;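 also: host cells are HeLa cells infected with Toxoplasma gondii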
# A number is an active result; . = inactive; ! = a repeat was not active. The entries come from a sample that favours hits as a whole.
SMILES,Tgondii IFNg
COC(=O)[C@@H]1C[C@@H](O)CN1C(=O)CCSCc1ccc(F)cc1,.
CO[C@@H]1CN(C)C(=O)c2cc(NC(=O)Nc3c(C)noc3C)ccc2OC[C@@H](C)NC[C@@H]1C,.
CC(=O)c1cn(CC(=O)Nc2cnc3n2CCCC3)c2ccccc12,.
O=C(c1ccc[nH]1)N1CCN(CC2CC2)c2ncccc2C1,.
O=C(CC1CCN(Cc2cccc(C(F)(F)F)c2)CC1)NCc1ncc[nH]1,.
CC1CCN(c2ncnc3c2cnn3CC(=O)Nc2ccc3c(c2)OCCO3)CC1,.
COC(=O)c1c(NCc2ccccc2F)c2cccc(Cl)c2[nH]c1=O,.
Cc1cc2cc(NC(=O)CN3C(=O)NC(C)(c4ccccc4)C3=O)cc(Cl)c2o1 (stereo not given),-77
COc1cc2c(cc1OC)CN(CCc1ccc(NC(=O)c3cccc4c(=O)c5cccc(OC)c5[nH]c34)cc1)CC2,-84
CC(C)N(C)Cc1nnc2n1CCN(Cc1ccccn1)C2,.
O=C(CC1=CCNCC1)N1CCC(c2n[nH]c(=O)n2-c2ccccc2)CC1,-73
Cn1cc(C(=O)N2CC[C@@H]3[C@H]2CCN3CCc2ccccc2)cn1,.
CN1c2ccc(C3=CCCCC3)cc2[C@@H]2[C@@H](CCN2C(=O)Cc2ccccn2)[C@H]1CO,.
N[C@@H](C(=O)O)c1ccc(O)c(C(=O)O)c1,.
Cn1cc(CN2CCCC(CCc3ccccc3C(F)(F)F)C2)cn1 (stereo not given),.
COc1ccccc1CN(CCCn1ccnc1)Cc1ccc(F)c(F)c1,.
Cc1nc(-c2ccc(F)cc2)sc1CCNC(=O)c1ccccc1,.
COc1ccc2c(c1)NC1(CCN(C(=O)Nc3ccc4c(c3)OCCO4)CC1)c1cccn1-2,.
O=C(C1CCC1)N1CCCCN2[C@H](CO)[C@H](c3ccc(-c4ccncc4)cc3)[C@H]2C1,.
CSc1sc(C2=NNC(O)(C(F)(F)F)C2)c2c1C(=O)CCC2(C)C (stereo not given),-96
O=C(NC(=O)c1csnn1)Nc1cc(C(F)(F)F)cc(C(F)(F)F)c1,-101
CC(C)(C)NC[C@H](O)COc1ccccc1C1CCCC1,.
O=C(CC(c1ccccc1)c1ccccc1)Nc1ncn[nH]1,.
COc1cc(Br)c(CCC#N)cc1OC,.
CCc1sc(C(=O)O)cc1-c1ccc(C(N)=O)cc1,.
SMILES,Tgondii IFNg
CCc1ccccc1OC[C@@H](O)CN[C@H]1CCCc2ccccc21,-80!
Cc1noc(C)c1NC(=O)N(C)C[C@H]1Oc2cc(C#CCN(C)C)ccc2S(=O)(=O)N([C@H](C)CO)C[C@@H]1C,.
Cc1nc(-c2ccc(Cl)cc2)sc1CCNC(=O)COc1ccccc1,.
COc1ccc(-c2nc(Cn3ccn4nc(-c5ccc(OC)c(OC)c5)cc4c3=O)c(C)o2)cc1,.
C[C@H](CO)N1C[C@H](C)[C@H](CN(C)S(=O)(=O)c2ccc(Cl)cc2)Oc2ccc(NC(=O)Cn3cnnn3)cc2CC1=O,.
CN(C)C(=O)CN1CCO[C@H]2CN(C(=O)c3ccc[nH]3)C[C@@H]21,.
COc1c(C)cnc(CN2CCCC3(CC2)CN(C)C(=O)O3)c1C (stereo not given),.
OC1CCC(Nc2ncc3nc(Nc4c(F)cc(F)cc4F)n([C@H]4CCOC4)c3n2)CC1 (stereo not given in full),-73
O=S(=O)(c1cccc(F)c1)N1CC[C@@H]2[C@@H](CO)Nc3ccc(C#Cc4ccccc4F)cc3[C@@H]21,.
CO[C@H]1CN(C)C(=O)c2ccc(NC(C)=O)cc2OC[C@H](C)N(Cc2cccc(F)c2)C[C@H]1C,.
Cc1ccc(S(=O)(=O)N2Cc3c(CN(C)C)nn(C)c3C2)cc1F,.
O=C(c1ccc2c(c1)CCC(=O)N2Cc1ccccc1)N1CCN(c2ccccc2F)CC1,-102.0
Cc1ncc(-c2ccc3c(c2)OCO3)c(-c2cccnc2)n1,.
CCOC(=O)N1CCC(NC(=O)c2cc3n(n2)CCCN(C)C3)CC1,.
CC1CCN(S(=O)(=O)c2ccc3c(c2)CCC(=O)N3CC(=O)Nc2ccccn2)CC1,.
O=C(Nc1ccc2c(c1)OCCO2)C1CCCN(S(=O)(=O)Cc2ccccc2)C1 (stereo not given),.
COc1cccc(CNC(=O)c2cc3c(s2)CCN3C(=O)c2ccccc2)c1,-100
CNC(=O)C[C@@H]1CC[C@H]2[C@@H](COC[C@@H](O)CN2Cc2ccccc2F)O1,.
CS(=O)(=O)N1CCC2C1CCC(=O)N2CCN1CCCC1 (stereo not given),.
CCOc1ccc(Nc2nc3ccccc3c(=O)s2)cc1,.
OCCCc1nc2ccc(C(F)(F)F)cc2[nH]1,.
CC(c1ccccc1)n1nnnc1N1C[C@@H]2[C@H](C1)[C@H]1CC[C@@H]2O1 (stereo not given in full),.
Cc1cc(Nc2nc(N[C@@H](C)c3ccc(F)cc3)c(C#N)cc2F)n[nH]1,-75.2
O=C(CN1C(=O)CCc2cc(S(=O)(=O)N3CCCCC3)ccc21)N1CCc2ccccc2C1,.
COc1ccc2c3c([nH]c2c1)[C@H](CO)N(C(=O)c1cccnc1)CC31CN(C(=O)Nc2cccc(F)c2)C1,.
SMILES,Tgondii IFNg
COc1ccc(-c2nc3c(s2)CN(S(=O)(=O)c2cccc(Cl)c2)CC3)cc1,.
CCCNC(=O)N(C)C[C@@H]1Oc2cc(C#C[C@H](C)O)ccc2S(=O)(=O)N([C@@H](C)CO)C[C@H]1C,.
Cc1oc(-c2ccccc2Cl)nc1CN1C(=O)C(O)(c2ccccc2)c2ccccc21 (stereo not given),-96.4
COc1cccc(-c2nn(-c3ccccc3)cc2CN2CCC(CN3CCOCC3)CC2)c1,.
Cc1ccc(C(=O)N2CCC3(CCC3NC(=O)c3cnccn3)CC2)o1 (stereo not given),.
Cn1nccc1-c1nc(NCc2ccccn2)ncc1-c1ccsc1,-93.0
O=C(c1ccco1)N1CCN(Cc2nc(Cc3cccc(C(F)(F)F)c3)no2)CC1,.
O=C1CCCCn2cc(nn2)COC[C@H](Cc2ccccc2)N1,.
O=C(c1ccccn1)N1C[C@H]2CN(c3ccsc3)C(=O)[C@H]2C1,.
Cc1ccc(C(=O)N2CCC3(CC2)CC(CC(=O)NCC(C)C)c2ccccc2O3)o1 (stereo not given),.
O=C1CCc2cc(NS(=O)(=O)Cc3ccccc3Cl)ccc2N1,.
COC(=O)c1c(NCc2ccc(OC)c(OC)c2)c2cccc(Cl)c2[nH]c1=O,.
CN1CCN(C2Cc3ccccc3Sc3ccc(Cl)cc32)CC1 (stereo not given),-81.7
CCn1c(-c2nccn2-c2ccc3n[nH]nc3c2)nc2ccccc21,.
CC(c1cccc(-c2ccccc2C(N)=O)c1)N1CCCC1 (stereo not given),.
O=c1cc(Nc2ccc(OC(F)(F)F)cc2)c2ccccc2o1,-102
